Assay [1] concerns the target Lysosomal acid glucosylceramidase (Homo sapiens) (UniProt P04062). The assay can be described thus: Glucocerebrosidase-p2 (AID 348; in the data active means potency below about 10 µM; further: potency means the concentration at half of the fitted maximal effect). The following applies: purified GBA, blue fluorogenic substrate, 40 min. The gist of the method: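 Compounds titrated from 0.6 nM upwards against 0.2 nM enzyme in pH 5.9 citric acid/KH2PO4, taurocholate, tween-20; blue fluorogenic substrate 80 uM, 40 min room temperature, stopped and read Ex 365/Em 440 for AC50.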

Assay [2] in a line: AP1 Signaling Pathway (AID 357). Further: on the % scale 0 is the no-effect control and ±100 the full control effect. The following applies: ME-180 AP-1-bla reporter, EGF-induced, beta-lactamase ratio, 5 h; at 7.69 µM (top of the series) unless noted. A digest of the protocol: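 Read-out was the 460nm/530nm emission ratio (excitation 405nm) after CCF4 loading for 2.5 hours at room temperature. Cells carried an AP-1-driven beta-lactamase reporter, were stimulated with EC50 EGF plus compound for 5 hours, and AC50 values came from titrations.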

Assay [3] deals with Cytochrome P450 1A2 (Homo sapiens) (UniProt P05177). Nature of the assay: p450-cyp1a2 (AID 410; calls by dose curve; further: potency means the concentration at half of the fitted maximal effect;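 on activity change, negative = inhibition: -100% = full effect of reference inhibitor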). The following applies: recombinant CYP1A2, luciferin-ME demethylation, luminescence; series mostly up to 11.4 µM. A digest of the protocol:
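Human CYP1A2 (20nM) demethylated Luciferin-ME at its Km (100uM) in 100mM KPO4. After 10 min compound preincubation, NADPH regeneration ran the reaction 60 min at room temperature. Luciferin was read by luminescence, normalized to 57 uM furafylline.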

Assay [4] is described as follows: NFAT Signaling Pathway (AID 444).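 Further: carbachol stimulus at about its EC50 of 1 µM final; on the % scale 0 is the no-effect control and ±100 the full control effect.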 The note with it: Jurkat NFAT-bla M1, carbachol, beta-lactamase ratio, 5 h; at 7.69 µM (top of the series) unless noted. The gist of the method: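 Jurkat cells with NFAT-driven β-lactamase reporter and co-expressed M1 receptor, stimulated with carbachol (final 1 uM, ~EC50), compound titration, 5 h at 37 °C. CCF4 loaded 1 h at RT; 460/530 nm ratio gave %activity and AC50.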

Assay [5] in a line: Stat Signaling Pathway (AID 446).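 Further: ME-180 cervical cancer cells given 40 pM IL-6 alongside compound; SIE-controlled beta-lactamase reporter measured as 460/530 nm FRET emission ratio; on the % scale 0 is the no-effect control and ±100 the full control effect.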 The following applies: ME-180 SIE beta-lactamase reporter, IL-6 stimulated, 5 h; at 7.69 µM (top of the series) unless noted. A digest of the protocol: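 ME-180 SIE-bla cells; overnight plating; cpd + IL-6 40 pM, 5 h, 37 C; LiveBLAzer 2.5 h RT; 460/530 nm emission ratio. Normalized to 300 pM IL-6 and 125 nM JAK inhibitor controls.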
For assay [6], the target named is Glucocorticoid receptor (Homo sapiens) (UniProt P04150). Nature of the assay: GR-GFP Redistribution (AID 450;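 active means compounds whose dose series gives a full or clear partial fitted curve of increased nuclear translocation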; further: potency means the concentration at half of the fitted maximal effect). The following applies: U2OS GR-GFP nuclear translocation, laser cytometry, 2 h.
The target is the same in assay [7]. The assay can be described thus: GR-EFC Redistribution (AID 451; calls by dose curve; further: potency means the concentration at half of the fitted maximal effect). The following applies: CHO-K1 GR-EFC translocation, beta-gal luminescence, 2 h. A digest of the protocol:
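CHO-K1 cells expressing nuclear EA and GR-ED fragments of b-gal; compounds titrated up to 46 uM final, 2 h at 37 C. GR nuclear translocation read as complemented b-gal luminescence after 1 h RT detection.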

Assay [8] addresses Mitogen-activated protein kinase 10 (Mus musculus) (UniProt Q61831). The assay can be described thus: JNK3 AlphaScreen Assay (AID 530).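 Further: kinase came from lysate of stimulated human HepG2 cells; signal reports phosphorylation of biotinylated GST-cJun 1-79 at Ser73 with 10 µM ATP; on the % scale 0 is the no-effect control and ±100 the full control effect.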 The following applies: JNK3 lysate, c-Jun phosphorylation; series mostly up to 11.4 µM. A digest of the protocol:
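qHTS format: compounds tested as titrations against IL-1beta/TNF-alpha-activated HepG2 lysate JNK3 with biotin-GST-cJun substrate and 10 uM ATP at room temperature. Loss of anti-phospho-cJun AlphaScreen signal indicates inhibition.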
On the technique in general: In Alpha technology, singlet oxygen from a donor bead excites a nearby acceptor bead.

Assay [9] deals with 3',5'-cyclic-AMP phosphodiesterase 4B (Homo sapiens) (UniProt Q07343). The assay can be described thus: qHTS Assay for Inhibitors of PDE-IV (AID 607; active means well fitted activation curve with a large enough effect in the main read-out, with a control signal flat, not every such curve was filed as active; further: % of control where 0% means no effect). The following applies: HEK293 ACTOne CNG channel cells, membrane potential fluorescence; series mostly up to 22.9 µM. A digest of the protocol:
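ACTOne HEK293 cells carry a modified cAMP-gated CNG channel and express endogenous PDE4; plated 1000 cells/well, compounds up to 22.9 uM final. Membrane-potential dye fluorescence (ex 535/em 590) was read; parental cells received 10 uM forskolin + 100 uM RO 20-1724.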

Assay [10] concerns the target Cytochrome P450 3A4 (Homo sapiens) (UniProt P08684). The assay can be described thus: qHTS Assay for Inhibitors and Substrates of Cytochrome P450 3A4 (AID 884; active means well fitted curve in the direction sought with a large enough effect; an effect the other way counts as inactive or inconclusive; further: potency means the concentration at half of the fitted maximal effect; nearly all actives have a fitted effect of over 50% in size). The following applies: recombinant CYP3A4, Luciferin-PPXE luminescence; series mostly up to 57.1 µM. A digest of the protocol: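 20 nM human CYP3A4 with 25 uM Luciferin-PPXE (at KM) in 200 mM KPO4, preincubated 10 min with compound; NADPH regeneration started a 60 min RT reaction. Luciferin detected by luminescence, normalized to 57 uM ketoconazole as full inhibition.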
Background: qHTS replaces the single test concentration by a dilution series.

The target is the same in assay [11]. The assay can be described thus: qHTS Assay for Activators of Cytochrome P450 3A4 (AID 885; active means well fitted curve in the direction sought with a large enough effect; an effect the other way counts as inactive or inconclusive; further: nearly all actives have a fitted effect of over 65% in size). The following applies: recombinant CYP3A4, Luciferin-PPXE luminescence, 60 min; series mostly up to 11.4 µM. The gist of the method: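 20nM CYP3A4 + 25uM Luciferin-PPXE (=KM), 200mM KPO4; cpd 10 min RT; NADPH regen, 60 min RT; stop w/ detection buffer, 20 min; luminescence. Normalized to 57 uM ketoconazole.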

In assay [12] the target is Cytochrome P450 2C19 (Homo sapiens) (UniProt P33261). Nature of the assay: qHTS Assay for Inhibitors and Substrates of Cytochrome P450 2C19 (AID 899; active means well fitted curve in the direction sought with a large enough effect; an effect the other way counts as inactive or inconclusive; further: potency means the concentration at half of the fitted maximal effect; nearly all actives have a fitted effect of over 60% in size). The note with it: recombinant CYP2C19, luciferin-H EGE luminescence; series mostly up to 11.4 µM. A digest of the protocol: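 Signal comes from luciferase acting on luciferin released by CYP2C19-mediated hydroxylation of Luciferin-H EGE, 10uM (KM). Assay mix: 5nM enzyme, 50mM KPO4; 60 min at 37C with NADPH regeneration. Data normalized against 57uM ketoconazole.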

The target of assay [13] is Cytochrome P450 2D6 (Homo sapiens) (UniProt P10635). The assay can be described thus: qHTS Assay for Inhibitors and Substrates of Cytochrome P450 2D6 (AID 891; active means well fitted curve in the direction sought with a large enough effect; an effect the other way counts as inactive or inconclusive; further: potency means the concentration at half of the fitted maximal effect; nearly all actives have a fitted effect of over 60% in size). The following applies: recombinant CYP2D6, luciferin-ME EGE luminescence; series mostly up to 11.4 µM. The gist of the method:
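Human CYP2D6 (5 nM) with 30 uM Luciferin-ME EGE (at Km) in 100 mM KPO4, compound preincubated 10 min, then NADPH regeneration system for 60 min at room temperature. Luciferin read by luminescence; normalized to 1.43 uM quinidine.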

Unmarked numbers belong to inactive results. Results filed as inconclusive are left out. Calls of active or inactive are those of the source. Unless noted, the call rests on the fitted dose curve; in most records, active means well fitted curve in either direction with a large enough effect (not every such curve was filed as active); inconclusive means small, poorly fitted or top-dose-only effect, or another doubt; inactive means flat fitted curve, though single readings scatter.

Cytochrome P450 1A2 (Homo sapiens), sequence (P05177 whole entry, looked up): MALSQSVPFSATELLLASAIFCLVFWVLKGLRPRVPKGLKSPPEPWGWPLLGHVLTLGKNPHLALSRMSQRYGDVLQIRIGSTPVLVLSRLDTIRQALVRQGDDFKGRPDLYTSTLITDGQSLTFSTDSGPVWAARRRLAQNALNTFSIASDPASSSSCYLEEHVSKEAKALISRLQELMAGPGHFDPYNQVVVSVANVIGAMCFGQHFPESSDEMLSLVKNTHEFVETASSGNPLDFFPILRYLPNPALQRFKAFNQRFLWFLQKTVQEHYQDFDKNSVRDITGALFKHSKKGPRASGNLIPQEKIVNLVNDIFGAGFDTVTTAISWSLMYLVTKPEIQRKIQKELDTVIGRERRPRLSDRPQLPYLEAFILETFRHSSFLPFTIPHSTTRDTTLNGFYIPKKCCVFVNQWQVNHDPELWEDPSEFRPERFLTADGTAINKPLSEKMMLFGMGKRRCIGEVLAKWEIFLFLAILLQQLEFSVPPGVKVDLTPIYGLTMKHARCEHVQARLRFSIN
3',5'-cyclic-AMP phosphodiesterase 4B (Homo sapiens), sequence (Q07343 whole entry, looked up): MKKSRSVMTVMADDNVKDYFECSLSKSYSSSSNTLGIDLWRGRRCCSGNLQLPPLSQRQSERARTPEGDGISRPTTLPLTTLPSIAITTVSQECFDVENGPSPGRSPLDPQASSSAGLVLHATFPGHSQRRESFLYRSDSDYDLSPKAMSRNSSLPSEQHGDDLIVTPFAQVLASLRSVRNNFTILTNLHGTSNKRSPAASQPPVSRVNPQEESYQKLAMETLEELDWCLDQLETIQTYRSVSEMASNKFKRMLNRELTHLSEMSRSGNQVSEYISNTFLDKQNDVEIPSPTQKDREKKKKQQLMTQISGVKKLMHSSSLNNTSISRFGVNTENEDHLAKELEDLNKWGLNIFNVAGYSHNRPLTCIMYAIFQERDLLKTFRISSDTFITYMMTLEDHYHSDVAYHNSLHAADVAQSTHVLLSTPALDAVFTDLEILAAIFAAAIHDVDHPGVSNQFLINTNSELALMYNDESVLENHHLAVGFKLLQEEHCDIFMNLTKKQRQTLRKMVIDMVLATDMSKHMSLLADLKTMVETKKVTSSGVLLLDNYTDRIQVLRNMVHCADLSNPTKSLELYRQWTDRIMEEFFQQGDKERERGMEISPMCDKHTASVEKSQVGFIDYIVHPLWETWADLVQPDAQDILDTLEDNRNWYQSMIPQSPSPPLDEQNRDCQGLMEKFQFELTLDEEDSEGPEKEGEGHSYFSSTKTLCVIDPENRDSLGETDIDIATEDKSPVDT
Cytochrome P450 3A4 (Homo sapiens), sequence (P08684 whole entry, looked up): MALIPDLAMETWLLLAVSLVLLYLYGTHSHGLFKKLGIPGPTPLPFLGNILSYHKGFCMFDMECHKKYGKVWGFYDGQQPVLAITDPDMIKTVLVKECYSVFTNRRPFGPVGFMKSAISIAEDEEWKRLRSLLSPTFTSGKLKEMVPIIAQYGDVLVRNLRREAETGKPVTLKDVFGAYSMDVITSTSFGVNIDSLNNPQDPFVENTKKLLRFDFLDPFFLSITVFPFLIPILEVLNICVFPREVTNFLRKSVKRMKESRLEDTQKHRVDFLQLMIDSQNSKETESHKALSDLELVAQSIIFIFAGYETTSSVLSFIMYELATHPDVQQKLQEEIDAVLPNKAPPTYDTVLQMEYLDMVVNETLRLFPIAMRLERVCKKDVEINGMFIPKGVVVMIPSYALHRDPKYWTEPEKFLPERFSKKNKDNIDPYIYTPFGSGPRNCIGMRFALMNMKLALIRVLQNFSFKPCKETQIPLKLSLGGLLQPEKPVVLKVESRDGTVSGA
Lysosomal acid glucosylceramidase (Homo sapiens), sequence (P04062 whole entry, looked up): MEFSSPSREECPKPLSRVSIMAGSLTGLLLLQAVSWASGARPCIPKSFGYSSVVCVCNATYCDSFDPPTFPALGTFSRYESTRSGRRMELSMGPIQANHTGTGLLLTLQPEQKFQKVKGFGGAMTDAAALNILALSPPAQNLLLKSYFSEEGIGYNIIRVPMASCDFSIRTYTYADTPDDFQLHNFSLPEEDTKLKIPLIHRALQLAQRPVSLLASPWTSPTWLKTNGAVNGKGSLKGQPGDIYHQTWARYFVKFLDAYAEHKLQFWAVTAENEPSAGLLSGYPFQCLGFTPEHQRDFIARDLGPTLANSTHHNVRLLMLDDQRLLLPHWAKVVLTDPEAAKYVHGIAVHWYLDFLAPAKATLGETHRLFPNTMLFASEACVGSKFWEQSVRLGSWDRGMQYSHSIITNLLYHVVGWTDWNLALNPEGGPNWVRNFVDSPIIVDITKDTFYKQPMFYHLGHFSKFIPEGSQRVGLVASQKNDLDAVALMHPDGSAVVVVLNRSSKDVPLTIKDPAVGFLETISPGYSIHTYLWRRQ
Glucocorticoid receptor (Homo sapiens), sequence (P04150 whole entry, looked up): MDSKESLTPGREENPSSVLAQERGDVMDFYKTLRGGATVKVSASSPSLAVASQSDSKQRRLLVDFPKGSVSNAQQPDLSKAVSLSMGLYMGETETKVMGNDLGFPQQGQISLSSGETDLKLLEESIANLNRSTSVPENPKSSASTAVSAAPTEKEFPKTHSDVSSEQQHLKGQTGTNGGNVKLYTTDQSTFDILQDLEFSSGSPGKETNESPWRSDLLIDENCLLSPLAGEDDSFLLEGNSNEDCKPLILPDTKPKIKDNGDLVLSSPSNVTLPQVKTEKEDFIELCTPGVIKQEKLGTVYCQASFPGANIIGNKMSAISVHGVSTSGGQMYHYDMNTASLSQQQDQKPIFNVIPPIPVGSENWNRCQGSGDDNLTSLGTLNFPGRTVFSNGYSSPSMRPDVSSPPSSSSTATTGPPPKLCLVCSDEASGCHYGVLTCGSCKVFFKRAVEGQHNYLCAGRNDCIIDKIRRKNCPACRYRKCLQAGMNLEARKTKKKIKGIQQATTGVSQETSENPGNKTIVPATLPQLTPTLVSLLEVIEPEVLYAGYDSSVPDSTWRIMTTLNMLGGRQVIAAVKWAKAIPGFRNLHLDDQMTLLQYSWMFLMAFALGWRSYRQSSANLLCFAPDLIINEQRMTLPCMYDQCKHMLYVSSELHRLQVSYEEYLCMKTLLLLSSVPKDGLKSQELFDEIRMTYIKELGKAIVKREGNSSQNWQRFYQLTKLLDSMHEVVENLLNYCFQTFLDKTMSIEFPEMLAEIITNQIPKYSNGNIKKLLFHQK
Cytochrome P450 2C19 (Homo sapiens), sequence (P33261 whole entry, looked up): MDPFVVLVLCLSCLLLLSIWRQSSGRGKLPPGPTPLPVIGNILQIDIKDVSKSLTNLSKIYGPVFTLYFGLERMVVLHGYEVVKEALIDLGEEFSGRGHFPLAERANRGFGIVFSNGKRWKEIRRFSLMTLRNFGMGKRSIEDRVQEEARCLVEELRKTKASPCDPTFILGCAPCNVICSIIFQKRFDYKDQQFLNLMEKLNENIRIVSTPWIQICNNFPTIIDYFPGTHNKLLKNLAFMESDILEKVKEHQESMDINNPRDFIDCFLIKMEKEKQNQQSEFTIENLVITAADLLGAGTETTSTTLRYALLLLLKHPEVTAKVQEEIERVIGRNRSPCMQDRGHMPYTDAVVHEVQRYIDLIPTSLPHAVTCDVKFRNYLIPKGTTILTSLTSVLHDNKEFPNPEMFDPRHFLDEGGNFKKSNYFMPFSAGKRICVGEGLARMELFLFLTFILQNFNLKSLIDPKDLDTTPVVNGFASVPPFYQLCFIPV
Cytochrome P450 2D6 (Homo sapiens), sequence (P10635 whole entry, looked up): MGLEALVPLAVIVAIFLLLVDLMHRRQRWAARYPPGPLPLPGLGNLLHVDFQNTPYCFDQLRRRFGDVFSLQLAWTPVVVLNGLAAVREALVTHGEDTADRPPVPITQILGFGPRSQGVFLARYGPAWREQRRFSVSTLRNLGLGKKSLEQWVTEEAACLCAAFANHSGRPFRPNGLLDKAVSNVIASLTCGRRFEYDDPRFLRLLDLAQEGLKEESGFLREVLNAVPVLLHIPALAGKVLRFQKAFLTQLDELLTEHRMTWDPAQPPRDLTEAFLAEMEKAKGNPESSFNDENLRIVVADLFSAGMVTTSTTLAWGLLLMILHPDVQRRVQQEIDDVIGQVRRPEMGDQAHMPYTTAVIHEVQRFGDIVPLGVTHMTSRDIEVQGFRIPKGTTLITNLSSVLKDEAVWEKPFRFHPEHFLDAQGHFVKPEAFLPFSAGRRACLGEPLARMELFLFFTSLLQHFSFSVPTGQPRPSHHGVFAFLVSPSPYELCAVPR

Regarding `Nc1nc(SCCc2ccccc2)c2[nH]cnc2n1`, the Potency was over 11.4 µM in [1]; 3.16 µM (active) in [3]; over 46 µM in assay [6]; over 9.22 µM in assay [7]; 2.51 µM (active) in assay [10]; 0.631 µM (active) in [12]. Also, the activity change, negative = inhibition in assay [2] was -4.07%; in assay [4], 15.6%. Further, in assay [5], the activity, negative = inhibition is -1.34%. The Potency result in assay [8], in assay [9] and in assay [11] was “inactive” each time.
Regarding `COCCn1c(=O)c(-c2cc(F)cc(F)c2)nc2cnc(Oc3ccccc3)nc21`, the Potency was over 11.4 µM in [1], 5.01 µM (active) in [3], over 9.22 µM in assay [6] and over 46 µM in [7]. For the same compound, the values for the activity change, negative = inhibition in assay [2] and in assay [4] were 0.911% and -3.81%, respectively. The activity, negative = inhibition in assay [5] was 0.0611%. Also, the Potency entry in [8], in [9] and in [11] was “inactive” in each case.
With `Cc1ccc(Nc2nnc(-c3ccc4c(c3)OCO4)o2)c(C)c1`, the Potency in assay [1] was over 11.4 µM; in assay [3] it was 2.51 µM (active); in assay [6] it was over 46 µM; in assay [7], over 9.22 µM; in [10], 3.16 µM (active). For the same compound, the figures for the activity change, negative = inhibition in assay [2] and in assay [4] were -5.47% and 1.57%, respectively. Besides, the activity, negative = inhibition in assay [5] was -2.78%. Also, the Potency result in [8], in assay [9] and in assay [11] was “inactive” throughout.
With `c1cc(CNCCN2CCNCC2)ccn1`, the figures for the Potency in assay [1], in [6] and in assay [7] were over 11.4 µM, over 46 µM and over 9.22 µM, respectively. Further, the values for the activity change, negative = inhibition in assay [2] and in [4] were -6.63% and 3.58%, respectively. Moreover, the Potency entry in assay [3], in assay [8], in assay [9] and in assay [11] was “inactive” throughout. Besides, the activity, negative = inhibition in [5] was -1.72%.
As for `C=C[C@]1(C)C[C@H](OC(=O)CO)[C@]2(C)C3C(=O)CC[C@]3(CC[C@H]2C)[C@H](C)[C@H]1O` (stereo partly specified), the Potency was over 11.4 µM in assay [1], over 46 µM in [6] and over 9.22 µM in assay [7]. The activity change, negative = inhibition was -0.357% in [2], -21% [at 2.29 µM] in assay [3] and -4.75% in assay [4]. Further, the activity, negative = inhibition in assay [5] was -4.08%. Also, the Potency entry in [8], in assay [9] and in assay [11] was “inactive” throughout.
As for `CC1=C/C(=C(/c2ccc(O)c(C)c2)c2ccccc2C(=O)O)C=CC1=O`, the Potency in [1] was over 11.4 µM; in [3] it was 3.16 µM (active); in assay [6] it was over 46 µM; in assay [7], over 9.22 µM; in assay [10] it was 1.58 µM (active); in assay [13], 1.58 µM (active). The Potency in [12] is 0.0032 µM (active). Further, the activity change, negative = inhibition is 12.7% in [2] and -5.21% in [4]. Further, in assay [5], the activity, negative = inhibition was 4.74%. The Potency entry in assay [8], in assay [9] and in assay [11] was “inactive” throughout.

Source of the values: PubChem BioAssay (NCATS).
